# Data: PubChem BioAssay (NCI)
# Where “and” joins values, the source holds several entries; their conditions need not be identical. Identical values can stand only once. Compounds without any hit were thinned out: in the full panel of roughly 83,000, 20% have a hit.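 Compound tested at a single concentration for 48 hours in 96-well plates; a percent growth value below 10 was scored as active.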 Calls of active or inactive are those of the source.
# Test system: TK-10 renal
# Assay: NCI-60 one-dose screen, 48 h (100 = growth as untreated, 0 = no growth, -100 = all killed)
# Settings: 10 µM unless noted
row,Structure (SMILES),growth
1,COc1ccc(CC2c3cc(OC)c(OC)c(OC)c3CC[N+]2(C)C)cc1Oc1ccc(CC2c3cc4c(c(OC)c3CCN2C)OCO4)cc1 (configuration not stated),85.8% [100 µM] (inactive) and 47.5% [100 µM] (inactive)
2,O=C1c2c(O)ccc(O)c2C(=O)c2c(NCCNC(=O)C(O)C(O)C(O)C(O)CO)ccc(NCCNC(=O)C(O)C(O)C(O)C(O)CO)c21 (configuration not stated),-82.4% [100 µM] (active) and -95.9% [100 µM] (active)
3,CCCCOC(=O)C1CN2C(=NC1(C(F)(F)F)C(F)(F)F)Sc1ccccc12 (configuration not stated),33.3% [100 µM] (inactive) and 71.4% [100 µM] (inactive)
4,C=C1CC(O)C2C(=C)C(=O)OC2C2C(C)C(=O)CC12 (configuration not stated),-95.6% [100 µM] (active) and -97% [100 µM] (active)
5,COc1ccc(C2=C(N)c3ccccc3C2=O)cc1,79.7% [100 µM] (inactive) and -100% [100 µM] (active)
6,O=c1c2ncn(C3CCCCO3)c2n(-c2ccccc2)c(=S)n1-c1ccccc1 (configuration not stated),20.1% [100 µM] (inactive) and 23.9% [100 µM] (inactive)
7,CCCC(=O)Oc1c2ccsc2c(OC(=O)CCC)c2ccsc12,-72.5% [100 µM] (active) and -100% [100 µM] (active)
